Measurements from PubChem BioAssay.
Calls of active or inactive are those of the source. Unless noted, how the calls were made is not given here.

Assays:
[1] = anti-His antibody binders, primary screen, artefact control for SMM control protein annotation, biochemical, small-molecule microarray, 635 nm fluorescence (AID 1128); conditions: anti-His Alexa647 antibody binding, higher = more signal;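 further: score merges feature fluorescence with signal-to-noise for each printed compound spot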
[2] = test system: Human papillomavirus type 1a E7 protein (residues 1-88); assay: HPV1a E7 small-molecule binders, primary screen, biochemical, small-molecule microarray, residues 1-88, 635 nm (AID 1129); conditions: small-molecule microarray binding, fluorescence 635 nm; higher = more signal
[3] = molecular target: Focal adhesion kinase 1 (Homo sapiens) (UniProt Q05397); assay: small-molecule microarray binders of FAK, primary screen, biochemical, 635/667 nm fluorescence, BSA, DTT (AID 1130); conditions: PTK2 binding, 635 nm fluorescence, higher = more signal;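 further: composite of spot emission at 667 nm and signal to noise over triplicate slides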
[4] = test system: Fibrinogen (Alexa647-labelled); assay: fibrinogen binders on compound microarrays, profiling panel, artefact control for SMM control-protein annotation, biochemical, small-molecule microarray, 635/667 nm fluorescence (AID 1131); conditions: fibrinogen-A647 binding fluorescence, higher = more signal;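 further: z-score merges 667 nm fluorescence with per-spot signal-to-noise over triplicate slides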
[5] = molecular target: Follistatin (Homo sapiens) (UniProt P19883); assay: follistatin binders on small-molecule microarrays, primary screen, biochemical, small-molecule microarray, 635/667 nm fluorescence (AID 1132); conditions: FST binding, 635 nm fluorescence, higher = more signal
[6] = molecular target: Fibroblast growth factor 2 (Homo sapiens) (UniProt P09038); assay: FGF2 binders on small-molecule microarrays, primary screen, biochemical, small-molecule microarray, 635/667 nm fluorescence (AID 1133); conditions: small-molecule microarray binding, FGF2, fluorescence 635/667; higher = more signal
[7] = mitochondrial membrane potential change in A549 cells, profiling panel, cell-based, JC-1 fluorescence, basal, 24 h, 100 nL (AID 1138); conditions: higher = more signal;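 further: A549 lung adenocarcinoma cells under basal conditions with no added stimulus; test concentration not given here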
[8] = test system: Lefty1; assay: Lefty1 binders on small-molecule microarrays, primary screen, biochemical, small-molecule microarray, 635/667 nm fluorescence (AID 1139); conditions: small-molecule microarray binding, fluorescence 635/667; higher = more signal
[9] = test system: wheat germ agglutinin (Triticum aestivum), Alexa647-labelled; assay: wheat germ agglutinin binders on compound microarrays, profiling panel, artefact control for SMM control-protein annotation, biochemical, small-molecule microarray, 635/667 nm fluorescence (AID 1140); conditions: WGA-A647 binding, 635 nm fluorescence, higher = more signal;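 further: score merges 667 nm feature emission with signal to noise over triplicate slides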
[10] = molecular target: Luciferin 4-monooxygenase (Photinus pyralis) (UniProt P08659); assay: firefly luciferase enzyme inhibitors, primary screen, biochemical, luminescence, purified enzyme, 2006 set (AID 1141); conditions: SteadyGlo luminescence, 30 min, higher = more signal, called active from +8 up or from −8 down;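 further: cell-free assay with purified firefly luciferase at 100 ng per well in PBS; test concentration not given here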
[11] = test system: Wnt5a (protein binding on small-molecule microarray); assay: Wnt5a binders on small-molecule microarray, primary screen, biophysical, 635/667 nm fluorescence (AID 1142); conditions: 635 nm fluorescence, higher = more signal;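 further: fluorescence read at 667 nm with signal to noise per printed feature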
[12] = cell viability in Huh7 cells, primary screen, cytotoxicity control for HCV replication inhibitor project, CellTiter-Glo luminescence, basal, 48 h (AID 1143); conditions: Huh7 HCV replicon, higher = more signal, called active from +8 up or from −8 down;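 further: Huh7 hepatoma cells carrying a hepatitis C replication reporter with no stimulus; test concentration not given here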
[13] = P. aeruginosa biofilm formation inhibitors, primary screen, PAO1 strain, BacTiter-Glo luminescence, LB-PBS (AID 1144); conditions: 12 h, higher = more signal
[14] = CREB reporter modulators without forskolin, primary screen, cell-based, PC12, CRE-LacZ reporter, unstimulated (AID 1145); conditions: no forskolin, luminescence, 4.5 h, higher = more signal, called active from +8 up or from −8 down
[15] = CREB reporter modulators under forskolin, primary screen, cell-based, PC12, CRE-LacZ reporter, forskolin-stimulated (AID 1146); conditions: luminescence, 4.5 h, higher = more signal, called active from +8 up or from −8 down;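 further: PC12 cells with 6xCRE LacZ reporter stimulated by forskolin 10 µM; beta-galactosidase reporter signal reflecting CREB driven transcription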
[16] = molecular target: Streptavidin (Streptomyces avidinii) (UniProt P22629); assay: streptavidin binders on small-molecule microarray, primary screen, artefact control for SMM compound annotation, biophysical, 635/667 nm fluorescence (AID 1147); conditions: streptavidin binding, higher = more signal;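 further: signal reflects streptavidin binding to arrayed compounds as a control protein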
[17] = small-molecule binders of probe aInhba, primary screen, biochemical, small-molecule microarray, 635/667 nm fluorescence (AID 1148); conditions: higher = more signal;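 further: score merges 667nm spot fluorescence with signal-to-noise for antibody binding to printed compounds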
[18] = molecular target: Torsin-1A (Homo sapiens) (UniProt O14656); assay: torsin A binders from cell lysate, primary screen, small-molecule microarray, wild-type, 635/667 nm (AID 1149); conditions: COS7 hTOR1A-WT lysate, 635 nm fluorescence, higher = more signal
[19] = molecular target: Torsin-1A (Homo sapiens) (UniProt O14656); assay: small-molecule binders of mutant TOR1A in lysate, primary screen, cell lysate, small-molecule microarray, COS7 lysate, 635/667 nm fluorescence (AID 1150); conditions: COS7 hTOR1A mutant lysate, 635 nm fluorescence, higher = more signal;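 further: score pools 667 nm emission and signal to noise measuring lysate protein binding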
[20] = test system: Sonic hedgehog protein (Shh); assay: small-molecule binders of Shh protein, primary screen, biochemical, small-molecule microarray, 635/667 nm fluorescence (AID 1151); conditions: small-molecule microarray binding, 635 nm fluorescence; higher = more signal;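 further: Shh protein binding to compounds spotted on small-molecule microarray slides; score combines spot fluorescence intensity with signal-to-noise across triplicate slides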

Torsin-1A (Homo sapiens), sequence (O14656 whole entry, looked up): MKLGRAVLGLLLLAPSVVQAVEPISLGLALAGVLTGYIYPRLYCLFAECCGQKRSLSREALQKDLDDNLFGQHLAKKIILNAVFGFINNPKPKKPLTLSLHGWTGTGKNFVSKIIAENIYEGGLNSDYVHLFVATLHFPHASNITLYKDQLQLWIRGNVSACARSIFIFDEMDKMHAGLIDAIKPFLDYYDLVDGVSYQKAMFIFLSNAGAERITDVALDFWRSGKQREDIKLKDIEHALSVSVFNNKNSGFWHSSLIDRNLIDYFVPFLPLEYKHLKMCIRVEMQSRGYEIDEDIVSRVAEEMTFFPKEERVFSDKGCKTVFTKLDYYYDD
Luciferin 4-monooxygenase (Photinus pyralis), sequence (P08659 whole entry, looked up): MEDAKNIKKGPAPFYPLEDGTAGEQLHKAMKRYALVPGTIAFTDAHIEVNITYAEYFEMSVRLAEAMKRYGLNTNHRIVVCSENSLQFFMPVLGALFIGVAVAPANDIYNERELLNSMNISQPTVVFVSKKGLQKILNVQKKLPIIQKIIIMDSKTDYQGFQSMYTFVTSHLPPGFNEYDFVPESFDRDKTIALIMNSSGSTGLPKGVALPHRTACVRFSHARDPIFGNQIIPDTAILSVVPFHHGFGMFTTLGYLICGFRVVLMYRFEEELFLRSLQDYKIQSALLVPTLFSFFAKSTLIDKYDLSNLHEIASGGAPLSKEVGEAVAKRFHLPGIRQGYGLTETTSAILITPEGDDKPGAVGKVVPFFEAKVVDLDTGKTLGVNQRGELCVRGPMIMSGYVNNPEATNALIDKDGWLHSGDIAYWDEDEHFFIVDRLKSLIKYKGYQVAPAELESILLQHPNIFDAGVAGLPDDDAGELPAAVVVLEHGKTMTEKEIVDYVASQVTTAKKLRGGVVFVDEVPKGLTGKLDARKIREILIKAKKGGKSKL
Follistatin (Homo sapiens), sequence (P19883 whole entry, looked up): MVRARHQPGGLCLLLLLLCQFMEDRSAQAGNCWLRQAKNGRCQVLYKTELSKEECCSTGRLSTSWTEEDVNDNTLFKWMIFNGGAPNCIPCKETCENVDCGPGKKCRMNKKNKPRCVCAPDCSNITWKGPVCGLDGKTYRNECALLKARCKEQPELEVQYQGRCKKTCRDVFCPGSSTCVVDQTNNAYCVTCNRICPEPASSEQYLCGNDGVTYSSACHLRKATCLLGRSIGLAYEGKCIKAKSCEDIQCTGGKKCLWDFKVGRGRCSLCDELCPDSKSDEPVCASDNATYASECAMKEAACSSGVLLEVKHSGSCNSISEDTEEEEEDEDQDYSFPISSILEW
Fibroblast growth factor 2 (Homo sapiens), sequence (P09038 whole entry, looked up): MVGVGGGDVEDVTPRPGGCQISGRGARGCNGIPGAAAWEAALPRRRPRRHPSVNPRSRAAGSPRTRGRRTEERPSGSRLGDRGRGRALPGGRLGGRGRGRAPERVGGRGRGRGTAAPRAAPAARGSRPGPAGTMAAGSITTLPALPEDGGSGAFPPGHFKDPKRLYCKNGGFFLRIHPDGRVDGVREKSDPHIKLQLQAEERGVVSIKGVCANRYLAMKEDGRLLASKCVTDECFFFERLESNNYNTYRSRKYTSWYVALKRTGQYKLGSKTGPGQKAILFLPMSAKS
Focal adhesion kinase 1 (Homo sapiens), sequence (Q05397 whole entry, looked up): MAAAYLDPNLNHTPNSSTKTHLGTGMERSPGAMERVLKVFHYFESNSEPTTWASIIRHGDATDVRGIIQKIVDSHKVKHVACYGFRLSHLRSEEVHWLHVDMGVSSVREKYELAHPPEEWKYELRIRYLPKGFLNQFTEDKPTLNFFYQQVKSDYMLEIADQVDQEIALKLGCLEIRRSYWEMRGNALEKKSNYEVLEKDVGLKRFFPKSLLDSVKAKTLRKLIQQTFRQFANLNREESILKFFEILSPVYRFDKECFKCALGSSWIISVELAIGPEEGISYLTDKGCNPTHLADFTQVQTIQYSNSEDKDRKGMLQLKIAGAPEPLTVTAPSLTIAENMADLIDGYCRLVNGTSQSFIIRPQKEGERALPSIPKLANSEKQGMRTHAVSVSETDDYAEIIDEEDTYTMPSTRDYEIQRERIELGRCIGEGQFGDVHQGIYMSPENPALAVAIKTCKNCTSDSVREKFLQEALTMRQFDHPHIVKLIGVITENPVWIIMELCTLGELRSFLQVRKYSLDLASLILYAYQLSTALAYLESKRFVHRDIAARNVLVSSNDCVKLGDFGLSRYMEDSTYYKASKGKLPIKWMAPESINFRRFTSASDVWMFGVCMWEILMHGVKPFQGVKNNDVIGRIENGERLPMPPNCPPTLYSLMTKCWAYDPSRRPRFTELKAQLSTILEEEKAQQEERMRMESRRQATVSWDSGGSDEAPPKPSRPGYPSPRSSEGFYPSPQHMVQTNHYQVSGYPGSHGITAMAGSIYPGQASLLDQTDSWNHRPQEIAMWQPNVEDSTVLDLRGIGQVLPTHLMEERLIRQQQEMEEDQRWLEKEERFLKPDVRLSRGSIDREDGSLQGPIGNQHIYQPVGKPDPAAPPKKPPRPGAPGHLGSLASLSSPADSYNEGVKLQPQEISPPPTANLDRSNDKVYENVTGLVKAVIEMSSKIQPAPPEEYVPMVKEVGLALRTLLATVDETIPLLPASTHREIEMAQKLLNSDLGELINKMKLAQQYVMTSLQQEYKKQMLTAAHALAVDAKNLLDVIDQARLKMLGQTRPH
Streptavidin (Streptomyces avidinii), sequence (P22629 whole entry, looked up): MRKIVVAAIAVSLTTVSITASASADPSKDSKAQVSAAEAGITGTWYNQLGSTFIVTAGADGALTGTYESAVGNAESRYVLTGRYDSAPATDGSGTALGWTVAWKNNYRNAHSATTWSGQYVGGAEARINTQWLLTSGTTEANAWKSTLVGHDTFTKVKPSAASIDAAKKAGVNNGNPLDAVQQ

SMILES	composite z-score [1]	composite z-score [2]	composite z-score [3]	composite z-score [4]	composite z-score [5]	composite z-score [6]	z-score [7]	composite z-score [8]	composite z-score [9]	z-score [10]	composite z-score [11]	z-score [12]	z-score [13]	z-score [14]	z-score [15]	composite z-score [16]	composite z-score [17]	composite z-score [18]	composite z-score [19]	composite z-score [20]
COC(=O)C/C=C/C[C@]1(O)C(=O)N(C)c2ccccc21	-0.0221	0.243	1.03	-0.0833	0.721	0.561	1.03	1.17	0.0278	-1.63 (inactive)	0.0325	-1.2 (inactive)	-0.716 (inactive)	1.04 (inactive)	-1.55 (inactive)	-0.373	-0.104	0.325	0.582	0.775
CCCCCCCCCCC(O)C1C=CC2C(=O)N(c3ccccc3)C(=O)C2N1Nc1ccc(C#N)cc1 (stereo not given)	-0.0221	1.18	0.464	0.989	0.652	0.429	3.49	0.0328	1.13	0.675 (inactive)	0.525	-3.71 (inactive)	-0.209 (inactive)	-0.519 (inactive)	0.407 (inactive)	1.66	0.215	0.225	0.646	0.314
CC1CC/C=C\[C@H]2OC34C=CCN(C(C)(C)C)C(=O)[C@H]3N(CCCCCO)C(=O)[C@@H]4C2C(=O)O1 (stereo not given in full)	-1.24	-1.07	-0.83	-1.65	-0.898	-0.447	-0.227	-0.113	-0.51	0.152 (inactive)	-0.427	0.356 (inactive)	0.477 (inactive)	-0.35 (inactive)	-0.928 (inactive)	-0.719	-0.253	-0.201	-1.33	0.353
CCOC(=O)C1=CC[C@@H](c2ccccc2F)N(S(=O)(=O)c2ccc(C)cc2)[C@H]1c1ccccc1	0.477	1.07	0.13	0.756	0.685	0.0808	1.4	0.644	0.349	1.56 (inactive)	0.483	-3.92 (inactive)	0.0947 (inactive)	0.827 (inactive)	0.649 (inactive)	0.872	-0.045	0.263	0.388	0.649
CN(C)C(=O)[C@@]1(Cc2ccccc2)N=C(c2ccc(OCCCO)cc2)O[C@H]1c1ccccc1	2.33	1.24	0.179	0.971	0.232	0.393	0.568	-0.557	1.21	-0.794 (inactive)	0.87	-3.42 (inactive)	-0.315 (inactive)	0.195 (inactive)	-0.925 (inactive)	1.29	0.715	0.435	0.0678	0.141
[N-]=[N+]=Nc1ccccc1[C@@H]1OC(c2ccc(OCCCO)cc2)=N[C@]1(Cc1ccccc1)C(=O)N1CCCCC1	0.782	1.24	0.218	1.02	1.21	0.768	-1.07	0.816	1.03	-5.31 (inactive)	0.906	-4.4 (inactive)	0.316 (inactive)	0.241 (inactive)	-0.894 (inactive)	1.38	0.134	0.551	1.37	1.15
O=C(NCCN1CCOCC1)[C@@H]1c2ccccc2C(=O)N(C2Cc3ccccc3C2)[C@H]1c1ccc(CO)cc1	3.03	1.08	0.306	0.739	-0.506	0.082	2.55	-0.724	-0.0583	-1.16 (inactive)	-0.136	-1.59 (inactive)	-0.264 (inactive)	0.118 (inactive)	-1.42 (inactive)	-0.456	-0.0509	1.3	0.966	0.105
COCCOC(=O)N1C(=O)[C@@]2(c3cc(C#CC4=CCCCC4)ccc31)[C@H](c1ccccc1OCCO)N1[C@H](c3ccccc3)[C@H](c3ccccc3)OC(=O)[C@H]1[C@@H]2C(=O)NC[C@H](O)c1ccccc1	0.705	1.14	0.303	0.882	1.36	1.52	-0.701	1.46	0.658	-1.04 (inactive)	0.6	-4.97 (inactive)	0.819 (inactive)	-0.329 (inactive)	0.083 (inactive)	0.423	-0.0428	0.281	0.501	2.13
O=C1OCCC=C[C@H]2OC34C=CCN(c5ccc6ccccc6c5)C(=O)[C@H]3N(CCCO)C(=O)[C@@H]4C12 (stereo not given in full)	-0.581	-2.27	-0.459	-0.51	-1.25	-2.33	-0.446	-1.81	-1.29	-0.244 (inactive)	-1.2	-2.26 (inactive)	-0.633 (inactive)	-0.0778 (inactive)	-0.301 (inactive)	-1.16	-0.239	-1.44	-1.79	-1.93
O=C1NC(=O)C2C1C=CC(C(O)c1ccco1)N2Nc1ccc(Cl)cc1Cl (stereo not given)	0.478	0.944	-0.367	-0.468	1.13	-0.311	-0.553	0.121	0.673	-0.512 (inactive)	-0.118	-0.483 (inactive)	-0.315 (inactive)	0.0501 (inactive)	0.815 (inactive)	0.531	-0.0986	0.148	0.672	0.576
